Measurements published in PubChem BioAssay (EPA / NIEHS).
Several values for one entry are separate records, joined by “and”; a condition that tells them apart may be missing. Equal entries are not always repeated. Results filed as inconclusive are left out. More than one record can exist for a structure, and the calls need not agree. Activity calls are given as the source filed them. The calls were made as follows, unless noted: active = hit-call score of the fitted dose curve at least 0.9, where 1 is the maximum; inactive = score below 0.9.

Experiments:
[1] = biological target: Estrogen receptor (Homo sapiens) (UniProt P03372); assay: OT_ERa_GFPERaERE_0120: Odyssey Thera (OT) 2-hour HeLa Transcription Induction Assay for Estrogen Receptor (AID 2283382; active = hit-call score of the fitted dose curve at least 0.9, where 1 is the maximum)
Chain of Estrogen receptor (Homo sapiens) (P03372 whole entry, looked up): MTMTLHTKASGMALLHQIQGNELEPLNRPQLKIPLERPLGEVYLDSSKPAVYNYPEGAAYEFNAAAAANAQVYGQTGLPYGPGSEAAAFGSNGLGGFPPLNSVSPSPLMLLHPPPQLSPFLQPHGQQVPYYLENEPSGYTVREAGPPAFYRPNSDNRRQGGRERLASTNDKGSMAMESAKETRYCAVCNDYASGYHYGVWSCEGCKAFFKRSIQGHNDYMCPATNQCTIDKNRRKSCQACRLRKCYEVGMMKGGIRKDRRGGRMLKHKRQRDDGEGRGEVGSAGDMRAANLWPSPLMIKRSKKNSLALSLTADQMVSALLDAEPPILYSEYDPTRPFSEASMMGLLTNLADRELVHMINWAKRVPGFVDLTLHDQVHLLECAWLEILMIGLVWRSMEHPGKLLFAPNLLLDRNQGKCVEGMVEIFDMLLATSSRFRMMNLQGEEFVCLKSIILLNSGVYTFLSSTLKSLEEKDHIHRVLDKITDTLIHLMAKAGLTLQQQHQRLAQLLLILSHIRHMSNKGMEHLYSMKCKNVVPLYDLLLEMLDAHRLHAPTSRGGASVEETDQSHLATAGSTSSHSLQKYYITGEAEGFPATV
In short: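 HeLa, 384-well, 2 h chemical exposure; GFP reporter induction (ERE), fluorescence microscopy; high content image analysis; positive fitting direction vs DMSO.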

[2] = biological target: Retinoic acid receptor RXR-alpha (Homo sapiens) (UniProt P19793); assay: OT_NURR1_NURR1RXRa_1440: Odyssey Thera (OT) 24-hour HEK293T Protein Complementation Assay for Nurr1/retinoid X receptor (RXR) (AID 2283386; active = hit-call score of the fitted dose curve at least 0.9, where 1 is the maximum)
Chain of Retinoic acid receptor RXR-alpha (Homo sapiens) (P19793 whole entry, looked up, the tested form may be a part): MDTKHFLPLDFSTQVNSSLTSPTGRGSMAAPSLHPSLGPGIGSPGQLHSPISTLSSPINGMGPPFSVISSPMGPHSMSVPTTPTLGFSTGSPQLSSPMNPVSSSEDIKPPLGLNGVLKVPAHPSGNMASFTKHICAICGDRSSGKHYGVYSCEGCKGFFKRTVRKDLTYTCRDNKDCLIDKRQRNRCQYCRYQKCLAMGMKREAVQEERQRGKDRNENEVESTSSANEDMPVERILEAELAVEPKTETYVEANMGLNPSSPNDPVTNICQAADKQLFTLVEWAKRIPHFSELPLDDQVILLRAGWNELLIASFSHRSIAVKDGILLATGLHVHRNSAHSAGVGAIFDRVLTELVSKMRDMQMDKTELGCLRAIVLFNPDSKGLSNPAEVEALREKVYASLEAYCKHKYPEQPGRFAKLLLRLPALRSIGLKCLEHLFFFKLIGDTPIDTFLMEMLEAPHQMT
In short: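 Interaction of Nurr1 with RXRα brings fused reporter fragments together in human HEK293T cells, restoring a functional reporter. Fluorescence intensity is measured 24 h after chemical treatment, and values are analysed in the positive direction against DMSO.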

[3] = biological target: Peroxisome proliferator-activated receptor gamma (Homo sapiens) (UniProt P37231); assay: OT_PPARg_PPARgSRC1_0480: Odyssey Thera (OT) 8-hour Protein-Complementation Assay for Peroxisome Proliferator-activated Receptor Gamma / SRC-1 Co-activator (AID 2283387; active = hit-call score of the fitted dose curve at least 0.9, where 1 is the maximum;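 also: nuclear to cytoplasmic split Venus YFP fluorescence ratio reporting PPARg SRC-1 interaction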)
Chain of Peroxisome proliferator-activated receptor gamma (Homo sapiens) (P37231 whole entry, looked up, the tested form may be a part): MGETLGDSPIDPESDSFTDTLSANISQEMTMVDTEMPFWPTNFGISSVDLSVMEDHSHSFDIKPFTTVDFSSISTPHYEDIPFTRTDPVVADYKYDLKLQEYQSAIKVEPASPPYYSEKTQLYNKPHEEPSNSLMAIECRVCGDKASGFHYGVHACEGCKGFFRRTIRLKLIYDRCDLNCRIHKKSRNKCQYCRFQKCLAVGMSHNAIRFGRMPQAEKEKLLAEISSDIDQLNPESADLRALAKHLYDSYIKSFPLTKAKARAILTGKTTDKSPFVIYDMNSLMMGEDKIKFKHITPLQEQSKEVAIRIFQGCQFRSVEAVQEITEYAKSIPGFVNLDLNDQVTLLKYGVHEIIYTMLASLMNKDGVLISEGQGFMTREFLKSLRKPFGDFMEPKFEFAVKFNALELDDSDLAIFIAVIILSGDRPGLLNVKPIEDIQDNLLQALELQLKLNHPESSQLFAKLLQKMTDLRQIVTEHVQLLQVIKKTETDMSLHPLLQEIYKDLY
In short: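 Protein-fragment complementation in HEK293T: Venus YFP halves (residues 1-158, 159-239, mutated to IFP1/IFP2) fused to PPARg/SRC-1. 8 h exposure; N/C ratio at 488 nm; DMSO negative control.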

[4] = biological target: Peroxisome proliferator-activated receptor gamma (Homo sapiens) (UniProt P37231); assay: OT_PPARg_PPARgSRC1_1440: Odyssey Thera (OT) 24-hour Protein-Complementation Assay for Peroxisome Proliferator-activated Receptor Gamma/ SRC-1 Co-activator (AID 2283388; active = hit-call score of the fitted dose curve at least 0.9, where 1 is the maximum;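 also: nuclear to cytoplasmic ratio of reconstituted Venus YFP fluorescence in fixed imaged cells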)
In short: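 Protein-fragment complementation between PPARg and coactivator SRC-1 was measured by fluorescence imaging in transiently transfected HEK293T cells after 24 h treatment. Signal was quantified as N/C ratio in the 488 nm channel, with DMSO as negative control.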

[5] = CEETOX_H295R_OHPREG: CeeTox H295R High-throughput Steroidogenesis Assay for OH-Pregnenolone (OHPREG) (AID 2283434); conditions: actives raise or lower the signal
In short: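 Hormone levels in spent medium were measured by tandem mass spectrometry following liquid-liquid extraction. Cells (H295R) had been forskolin-stimulated (10 uM, 48 h) before a 48 h chemical exposure at 0.1% DMSO, with activity fitted in both directions against DMSO.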

[6] = CEETOX_H295R_OHPROG: CeeTox H295R High-throughput Steroidogenesis Assay for OH-Progesterone (OHPROG) (AID 2283435); conditions: actives raise or lower the signal
In short: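 H295R, 10 uM forskolin prestim 48 h; cmpd in 0.1% DMSO 48 h; medium MTBE-extracted, HPLC-MS/MS for OH-progesterone; 7-pt std curve; bidirectional fit vs DMSO; MTT viability, chemicals diluted until viability >/=70%.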

[7] = CEETOX_H295R_ANDR: CeeTox H295R High-throughput Steroidogenesis Assay for Androstenedione (ANDR) (AID 2283436); conditions: actives raise or lower the signal;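 also: human H295R adrenal cells exposed for 48 h with androstenedione measured in medium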
In short: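 Read-out is androstenedione secreted into medium, measured by tandem mass spectrometry after liquid-liquid extraction. Cells were H295R, dosed for 48 h per modified OECD 456; activity fitted in both directions relative to DMSO.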

[8] = CEETOX_H295R_CORTIC: CeeTox H295R High-throughput Steroidogenesis Assay for Corticosterone (CORTIC) (AID 2283437); conditions: actives raise or lower the signal;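 also: corticosterone secreted into medium quantified by mass spectrometry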
In short: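 Corticosterone secreted into medium is measured by reverse-phase HPLC with tandem MS following liquid-liquid extraction. Cells are forskolin-stimulated (10 uM, 48 h) before 48 h test exposure; activity fitted in both directions against DMSO.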

[9] = CEETOX_H295R_CORTISOL: CeeTox H295R High-throughput Steroidogenesis Assay for Cortisol (AID 2283438); conditions: actives raise or lower the signal;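 also: cortisol secreted into medium quantified by LC-MS/MS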
In short: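 Forskolin 10 uM 48 h prestim → test cmpd in DMSO (0.1% final) 48 h → medium MTBE-extracted → LC-MS/MS cortisol vs 7-pt std curve. Gain/loss of signal fitted vs DMSO. MTT viability in same wells.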

[10] = CEETOX_H295R_DOC: CeeTox H295R High-throughput Steroidogenesis Assay for DOC (AID 2283439); conditions: actives raise or lower the signal
In short: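 Readout: 11-deoxycorticosterone in culture medium by reverse-phase C18 HPLC with ESI+ tandem MS after MTBE extraction. Cells: H295R, forskolin-primed (10 uM, 48 h), chemical-treated 48 h; DMSO 0.1% final. Activity fitted bidirectionally versus DMSO.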

[11] = CEETOX_H295R_ESTRADIOL: CeeTox H295R High-throughput Steroidogenesis Assay for Estradiol (AID 2283440); conditions: actives raise or lower the signal;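 also: estradiol secreted into medium quantified by LC-MS/MS after dansyl derivatisation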
In short: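 Estradiol secreted into the medium was measured by tandem mass spectrometry after liquid-liquid extraction and dansylation. Human H295R cells had been forskolin-primed (10 uM, 48 h) before a 48 h chemical exposure with 0.1% DMSO.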

[12] = CEETOX_H295R_ESTRONE: CeeTox H295R High-throughput Steroidogenesis Assay for Estrone (AID 2283441); conditions: actives raise or lower the signal;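 also: estrone secreted into medium measured by LC-MS/MS after dansyl derivatization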
In short: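 H295R cells prestimulated 48 h with 10 uM forskolin, then exposed 48 h to chemicals in 0.1% DMSO final; estrone in medium extracted with MTBE, dansyl-derivatized, quantified by HPLC-MS/MS; bidirectional fitting versus DMSO, viability by MTT.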

[13] = CEETOX_H295R_PROG: CeeTox H295R High-throughput Steroidogenesis Assay for Progesterone (PROG) (AID 2283442); conditions: actives raise or lower the signal;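 as to AC50: human H295R adrenal cells primed with 10 µM forskolin before dosing; progesterone secreted into medium by H295R cells measured by HPLC-MS/MS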
In short: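 Steps: seed H295R cells and let them adhere overnight; prime 48 h with 10 uM forskolin; dose with compound in DMSO at 0.1% final for 48 h; extract medium steroids with MTBE; measure progesterone by LC-MS/MS. MTT viability was run in the same wells.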

[14] = read-out: Tumor necrosis factor receptor superfamily member 6 (Homo sapiens) (UniProt P25445); assay: LTEA_HepaRG_FAS: Life Technologies and Expression Analysis (LTEA) Assay for Fas cell surface death receptor (FAS) using HepaRG (AID 2283447); conditions: mRNA level, 48 h; actives raise or lower the signal
In short: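 FAS transcript level was measured by TaqMan qRT-PCR against three housekeeping genes after 48 h chemical exposure. Cells were HepaRG, 0.5% DMSO vehicle, with a top concentration of 100 uM and half-log dilutions over eight points, in duplicate.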

[15] = read-out: Fatty acid synthase (Homo sapiens) (UniProt P49327); assay: LTEA_HepaRG_FASN: Life Technologies and Expression Analysis (LTEA) Assay for Fatty Acid Synthase (FASN) using HepaRG (AID 2283448); conditions: mRNA level, 48 h; actives raise or lower the signal;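 as to AC50: differentiated human HepaRG liver cells in serum-free induction medium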
In short: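 FASN expression changes, up or down relative to 0.5% DMSO, were measured by qRT-PCR in human HepaRG cells after 48 h treatment with chemicals at eight concentrations (half-log steps from 100 uM).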

[16] = read-out: Cyclin Dependent Kinase Inhibitor 1A (CDKN1A), CDKN1A (gene 1026); assay: LTEA_HepaRG_CDKN1A: Life Technologies and Expression Analysis (LTEA) Assay for Cyclin Dependent Kinase Inhibitor 1A (CDKN1A) using HepaRG (AID 2283450); conditions: mRNA level, 48 h; actives raise or lower the signal
In short: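 Read-out is CDKN1A mRNA by TaqMan qRT-PCR, normalized to three housekeeping genes and fitted in both directions against the DMSO baseline. Human HepaRG cells were treated 48 h with test chemicals up to 100 uM in half-log steps, 0.5% DMSO.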

[17] = read-out: Cyclin D1 (CCND1), CCND1 (gene 595); assay: LTEA_HepaRG_CCND1: Life Technologies and Expression Analysis (LTEA) Assay for Cyclin D1 (CCND1) using HepaRG (AID 2283451); conditions: mRNA level, 48 h; actives raise or lower the signal;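 as to AC50: differentiated human HepaRG liver cells in serum-free induction medium; TaqMan qRT-PCR transcript level normalised to ACTB GAPDH and POLR2A housekeeping genes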
In short: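 HepaRG plated 48 h, medium switched to serum-free induction medium, chemicals added in duplicate (top 100 uM, half-log steps, 0.5% DMSO) for 48 h, cells lysed, RNA measured by TaqMan qRT-PCR.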

[18] = read-out: catalase (CAT), CAT (gene 847); assay: LTEA_HepaRG_CAT: Life Technologies and Expression Analysis (LTEA) Assay for catalase (CAT) using HepaRG (AID 2283452); conditions: mRNA level, 48 h; actives raise or lower the signal;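 as to AC50: TaqMan qRT-PCR signal normalized to ACTB GAPDH and POLR2A housekeeping genes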
In short: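 Expression of CAT was quantified by TaqMan qRT-PCR with ACTB/GAPDH/POLR2A normalization after 48 h chemical exposure of HepaRG. Eight-point half-log series, top 100 uM, in 0.5% DMSO; gain or loss fitted against vehicle.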

[19] = biological target: Bile acid receptor (Homo sapiens) (UniProt Q96RI1); assay: OT_FXR_FXRSRC1_0480: Odyssey Thera (OT) 8-hour HEK293T Protein-Complementation Assay for Farnesoid X receptor/SRC-1 Co-activator (AID 2283383; active = hit-call score of the fitted dose curve at least 0.9, where 1 is the maximum)
Chain of Bile acid receptor (Homo sapiens) (Q96RI1 whole entry, looked up, the tested form may be a part): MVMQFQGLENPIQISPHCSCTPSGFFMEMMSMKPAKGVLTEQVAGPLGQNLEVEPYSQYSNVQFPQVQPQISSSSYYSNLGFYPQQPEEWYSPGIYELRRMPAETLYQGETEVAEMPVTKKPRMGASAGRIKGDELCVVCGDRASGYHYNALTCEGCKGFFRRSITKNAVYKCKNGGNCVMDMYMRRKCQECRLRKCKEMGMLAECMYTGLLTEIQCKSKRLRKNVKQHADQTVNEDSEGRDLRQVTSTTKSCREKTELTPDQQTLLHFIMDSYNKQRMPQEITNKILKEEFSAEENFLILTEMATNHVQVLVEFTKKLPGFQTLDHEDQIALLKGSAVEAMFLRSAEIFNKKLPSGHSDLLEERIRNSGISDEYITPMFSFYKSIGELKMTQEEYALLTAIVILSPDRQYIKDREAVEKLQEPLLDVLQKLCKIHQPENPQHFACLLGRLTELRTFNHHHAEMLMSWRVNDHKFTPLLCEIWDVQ
In short: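 Human kidney HEK293T cells carried FXR/SRC-1 fragment-complementation constructs. Compounds were added and incubated 8 h. Reporter reassembly upon receptor–co-activator interaction was then quantified by fluorescence, with curves fitted in the positive direction relative to DMSO.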

[20] = biological target: Bile acid receptor (Homo sapiens) (UniProt Q96RI1); assay: OT_FXR_FXRSRC1_1440: Odyssey Thera (OT) 24-hour HEK293T Protein-Complementation Assay for Farnesoid X receptor/SRC-1 Co-activator (AID 2283384; active = hit-call score of the fitted dose curve at least 0.9, where 1 is the maximum)
In short: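 Compounds are applied to human kidney HEK293T cells expressing bait and prey fused to reporter protein fragments; after 24 h, reconstituted reporter fluorescence is measured. Activity is fitted as signal gain over DMSO.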

Chain of Fatty acid synthase (Homo sapiens) (P49327 whole entry, looked up): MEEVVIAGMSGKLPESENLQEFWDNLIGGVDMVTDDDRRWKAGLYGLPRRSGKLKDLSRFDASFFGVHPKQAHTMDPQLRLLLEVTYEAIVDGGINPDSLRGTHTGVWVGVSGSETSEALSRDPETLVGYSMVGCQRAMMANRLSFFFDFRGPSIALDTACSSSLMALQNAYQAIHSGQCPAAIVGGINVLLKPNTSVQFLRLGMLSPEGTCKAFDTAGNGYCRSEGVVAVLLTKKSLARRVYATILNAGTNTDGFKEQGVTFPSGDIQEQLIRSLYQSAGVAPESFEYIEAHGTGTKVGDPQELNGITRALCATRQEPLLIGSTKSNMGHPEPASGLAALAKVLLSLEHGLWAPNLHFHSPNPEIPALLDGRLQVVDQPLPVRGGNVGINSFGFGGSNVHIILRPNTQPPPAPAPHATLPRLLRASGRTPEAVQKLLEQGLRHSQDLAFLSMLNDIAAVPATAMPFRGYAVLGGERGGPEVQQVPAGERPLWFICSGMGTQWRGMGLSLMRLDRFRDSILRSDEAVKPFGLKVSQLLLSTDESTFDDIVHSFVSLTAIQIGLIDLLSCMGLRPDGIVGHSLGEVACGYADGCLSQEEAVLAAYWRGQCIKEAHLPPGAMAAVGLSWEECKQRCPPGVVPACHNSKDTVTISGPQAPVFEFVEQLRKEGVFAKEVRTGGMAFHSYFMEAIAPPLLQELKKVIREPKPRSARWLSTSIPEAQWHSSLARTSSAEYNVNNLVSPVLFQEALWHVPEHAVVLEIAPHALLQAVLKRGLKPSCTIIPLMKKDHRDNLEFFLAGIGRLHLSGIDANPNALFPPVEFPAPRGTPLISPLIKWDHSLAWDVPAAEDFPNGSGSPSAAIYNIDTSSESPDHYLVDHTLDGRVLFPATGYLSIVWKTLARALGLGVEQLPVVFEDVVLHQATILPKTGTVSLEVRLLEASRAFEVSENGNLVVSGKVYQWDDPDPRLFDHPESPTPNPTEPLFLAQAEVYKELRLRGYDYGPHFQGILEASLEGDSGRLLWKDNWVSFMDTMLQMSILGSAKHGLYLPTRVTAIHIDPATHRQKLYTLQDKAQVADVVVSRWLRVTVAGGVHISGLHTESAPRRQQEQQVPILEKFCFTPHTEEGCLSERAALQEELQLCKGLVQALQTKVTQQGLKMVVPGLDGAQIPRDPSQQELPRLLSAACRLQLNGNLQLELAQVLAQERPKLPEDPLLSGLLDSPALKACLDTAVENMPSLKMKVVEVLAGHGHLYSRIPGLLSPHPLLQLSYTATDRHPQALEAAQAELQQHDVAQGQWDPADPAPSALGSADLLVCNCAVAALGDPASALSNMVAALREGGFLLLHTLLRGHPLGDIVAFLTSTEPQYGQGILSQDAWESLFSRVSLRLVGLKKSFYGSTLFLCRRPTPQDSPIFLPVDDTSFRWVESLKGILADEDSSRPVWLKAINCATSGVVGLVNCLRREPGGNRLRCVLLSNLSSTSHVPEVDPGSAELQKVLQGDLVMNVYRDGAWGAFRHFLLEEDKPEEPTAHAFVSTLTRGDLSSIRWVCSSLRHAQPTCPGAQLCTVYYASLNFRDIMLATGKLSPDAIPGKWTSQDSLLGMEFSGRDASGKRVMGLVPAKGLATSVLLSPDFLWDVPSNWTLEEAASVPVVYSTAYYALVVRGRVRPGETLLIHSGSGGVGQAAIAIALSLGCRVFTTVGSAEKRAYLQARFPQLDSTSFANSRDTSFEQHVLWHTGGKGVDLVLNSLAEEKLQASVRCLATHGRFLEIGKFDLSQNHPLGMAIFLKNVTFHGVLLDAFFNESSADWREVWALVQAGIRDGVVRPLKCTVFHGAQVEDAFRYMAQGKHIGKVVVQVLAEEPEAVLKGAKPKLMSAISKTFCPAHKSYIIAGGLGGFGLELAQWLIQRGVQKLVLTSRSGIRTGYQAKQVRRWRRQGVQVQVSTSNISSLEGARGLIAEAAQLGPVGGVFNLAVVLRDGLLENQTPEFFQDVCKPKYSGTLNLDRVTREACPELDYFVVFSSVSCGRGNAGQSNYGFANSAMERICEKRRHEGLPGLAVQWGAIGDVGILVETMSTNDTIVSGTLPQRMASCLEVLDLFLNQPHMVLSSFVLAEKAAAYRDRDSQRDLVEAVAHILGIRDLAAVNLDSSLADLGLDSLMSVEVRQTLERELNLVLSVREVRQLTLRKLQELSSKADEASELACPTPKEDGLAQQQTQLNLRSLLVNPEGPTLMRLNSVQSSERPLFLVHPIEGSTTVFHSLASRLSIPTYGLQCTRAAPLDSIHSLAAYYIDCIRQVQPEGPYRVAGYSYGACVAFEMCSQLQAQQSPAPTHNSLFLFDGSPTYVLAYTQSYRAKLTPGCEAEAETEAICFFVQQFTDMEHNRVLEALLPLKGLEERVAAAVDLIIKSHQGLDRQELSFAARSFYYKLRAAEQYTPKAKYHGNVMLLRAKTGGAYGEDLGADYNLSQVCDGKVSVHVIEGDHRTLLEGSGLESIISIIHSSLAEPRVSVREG

Which results are given for `C[C@H]1[C@H](c2ccc(Cl)cc2)SC(=O)N1C(=O)NC1CCCCC1`?
outcome [1]: inactive; outcome [2]: inactive; outcome [3]: inactive; outcome [4]: inactive; outcome [5]: inactive; outcome [6]: inactive; outcome [7]: inactive; outcome [8]: inactive; outcome [9]: inactive; outcome [10]: inactive; outcome [11]: inactive; outcome [12]: inactive; outcome [13]: inactive; AC50 [14]: 90.5 µM (active); outcome [15]: inactive; AC50 [16]: 71.6 µM (active); outcome [17]: inactive; AC50 [18]: 66.2 µM (active)

With `CCOC1Oc2ccc(OS(C)(=O)=O)cc2C1(C)C` (stereo not given) as the compound, how does the AC50 [1] read?
The AC50 was 53.4 µM (active).

What about the outcome [2] of the same compound?
The outcome was “inactive”.

What about the outcome [3] of the same compound?
The outcome was “inactive”.

And the outcome [4]?
The outcome was “inactive”.

And the outcome [14]?
Its outcome is “inactive”.

What about the outcome [15] of the same compound?
Its outcome is “inactive”.

What about the AC50 [16] of the same compound?
The AC50 was 87.1 µM (active).

And the AC50 [17]?
The AC50 was 76.1 µM (active).

What about the AC50 [18] of the same compound?
Its AC50 is 74.1 µM (active).

With `CCC(C)(NC(=O)c1cc(Cl)c(C)c(Cl)c1)C(=O)CCl` (stereo not given) as the compound, how does the AC50 [1] read?
The AC50 was 45 µM (active).

What about the outcome [3] of the same compound?
The outcome was “inactive”.

And the outcome [4]?
Its outcome is “inactive”.

What about the AC50 [14] of the same compound?
Its AC50 is 92.4 µM (active).

What about the outcome [15] of the same compound?
The outcome was “inactive”.

What about the outcome [16] of the same compound?
Its outcome is “inactive”.

And the AC50 [17]?
Its AC50 is 77.8 µM (active).

What about the AC50 [18] of the same compound?
The AC50 was 71 µM (active).

Which results are given for `Clc1ccccc1-c1nnc(-c2ccccc2Cl)nn1`?
outcome [1]: inactive; outcome [2]: inactive; outcome [3]: inactive; outcome [4]: inactive; outcome [5]: inactive; outcome [6]: inactive; outcome [11]: inactive; outcome [12]: inactive; outcome [13]: inactive; outcome [14]: inactive; AC50 [15]: 24.7 µM (active); outcome [16]: inactive; outcome [17]: inactive; outcome [18]: inactive

With `Oc1ccc(Cl)cc1Cc1ccccc1` as the compound, how does the outcome [2] read?
The outcome was “inactive”.

And the outcome [3]?
The outcome was “inactive”.

And the outcome [4]?
Its outcome is “inactive”.

What about the outcome [5] of the same compound?
Its outcome is “inactive”.

And the AC50 [7]?
Its AC50 is 78 µM (active).

What about the outcome [8] of the same compound?
The outcome was “inactive”.

What about the outcome [9] of the same compound?
Its outcome is “inactive”.

What about the AC50 [10] of the same compound?
The AC50 was 39.9 µM (active).

What about the outcome [13] of the same compound?
Its outcome is “inactive”.

What about the outcome [14] of the same compound?
The outcome was “inactive”.

What about the AC50 [15] of the same compound?
The AC50 was 87.9 µM (active) and 74.3 µM (active) and 81.6 µM (active).

And the outcome [16]?
Its outcome is “inactive”.

What about the AC50 [17] of the same compound?
Its AC50 is 50.5 µM (active).

What about the outcome [17] of the same compound?
Its outcome is “inactive”.

What about the outcome [18] of the same compound?
The outcome was “inactive”.

Which AC50 [19] does the source give for `CCCN(CCOc1c(Cl)cc(Cl)cc1Cl)C(=O)n1ccnc1` here?
Its AC50 is 11.7 µM (active).

What about the AC50 [20] of the same compound?
The AC50 was 12.4 µM (active).

What about the outcome [2] of the same compound?
Its outcome is “inactive”.

And the outcome [3]?
The outcome was “inactive”.

What about the outcome [4] of the same compound?
The outcome was “inactive”.

What about the AC50 [5] of the same compound?
Its AC50 is 159 nM (active).

What about the outcome [6] of the same compound?
Its outcome is “inactive”.

What about the AC50 [8] of the same compound?
The AC50 was 12.2 nM (active).

And the AC50 [9]?
The AC50 was 355 nM (active).

And the AC50 [10]?
Its AC50 is 0.0358 µM (active).

What about the AC50 [13] of the same compound?
Its AC50 is 211 nM (active).

And the outcome [14]?
The outcome was “inactive”.

What about the AC50 [15] of the same compound?
Its AC50 is 77.4 µM (active).

And the AC50 [16]?
The AC50 was 30.5 µM (active).

And the AC50 [17]?
Its AC50 is 89.8 µM (active).

And the AC50 [18]?
The AC50 was 32.1 µM (active).
